Test results published in ChEMBL document CHEMBL1961873, “Compounds: GSK PKIS; Assays: Nanosyn kinase panel” (2012).

How the values were obtained:
[1] = target: Leukocyte tyrosine kinase receptor (Homo sapiens) (UniProt P29376); details: at 1 µM;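 further: each value is the mean inhibition of LTK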
[2] = target: Tyrosine-protein kinase Lyn (Homo sapiens) (UniProt P07948); details: at 0.1 µM
[3] = target: Tyrosine-protein kinase Lyn (Homo sapiens) (UniProt P07948); details: at 1 µM
[4] = target: Tyrosine-protein kinase Lyn (Homo sapiens) (UniProt P07948); details: at 0.1 µM; remark: listed apart in the source
[5] = target: Tyrosine-protein kinase Lyn (Homo sapiens) (UniProt P07948); details: at 1 µM; remark: listed apart in the source
[6] = target: T1, Tyrosine-protein kinase Mer (Homo sapiens) (UniProt Q12866); details: at 0.1 µM
T1 sequence (whole entry): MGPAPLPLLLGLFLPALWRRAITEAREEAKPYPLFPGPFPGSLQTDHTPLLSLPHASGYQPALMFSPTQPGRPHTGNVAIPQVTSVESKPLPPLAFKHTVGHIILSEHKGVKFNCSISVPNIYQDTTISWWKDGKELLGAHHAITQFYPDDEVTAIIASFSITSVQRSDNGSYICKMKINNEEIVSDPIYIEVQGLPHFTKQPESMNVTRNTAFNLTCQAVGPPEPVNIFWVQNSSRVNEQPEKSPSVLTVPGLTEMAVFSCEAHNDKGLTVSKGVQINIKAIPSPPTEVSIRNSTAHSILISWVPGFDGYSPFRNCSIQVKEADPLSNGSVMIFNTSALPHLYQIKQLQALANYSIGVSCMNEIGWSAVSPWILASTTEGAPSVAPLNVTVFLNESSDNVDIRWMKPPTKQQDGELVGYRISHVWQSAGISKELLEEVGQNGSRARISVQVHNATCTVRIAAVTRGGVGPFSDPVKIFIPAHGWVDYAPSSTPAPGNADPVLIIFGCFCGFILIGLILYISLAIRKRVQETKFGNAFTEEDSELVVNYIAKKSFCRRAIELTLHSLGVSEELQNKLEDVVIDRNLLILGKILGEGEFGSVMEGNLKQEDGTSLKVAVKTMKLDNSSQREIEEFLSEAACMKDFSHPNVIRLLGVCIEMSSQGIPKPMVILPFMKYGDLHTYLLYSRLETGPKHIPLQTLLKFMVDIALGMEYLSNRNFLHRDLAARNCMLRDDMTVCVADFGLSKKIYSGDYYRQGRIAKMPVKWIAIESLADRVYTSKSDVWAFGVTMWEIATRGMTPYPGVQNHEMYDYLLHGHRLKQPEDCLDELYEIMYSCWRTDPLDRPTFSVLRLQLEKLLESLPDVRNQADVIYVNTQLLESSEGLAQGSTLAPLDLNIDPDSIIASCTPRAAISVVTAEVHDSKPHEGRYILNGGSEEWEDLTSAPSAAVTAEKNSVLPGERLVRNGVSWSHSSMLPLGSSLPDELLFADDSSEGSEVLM

[7] = target: T1, Tyrosine-protein kinase Mer (Homo sapiens); details: at 1 µM
[8] = target: Hepatocyte growth factor receptor (Homo sapiens) (UniProt P08581); details: at 0.1 µM
Sequence of Hepatocyte growth factor receptor (Homo sapiens) (P08581 whole entry): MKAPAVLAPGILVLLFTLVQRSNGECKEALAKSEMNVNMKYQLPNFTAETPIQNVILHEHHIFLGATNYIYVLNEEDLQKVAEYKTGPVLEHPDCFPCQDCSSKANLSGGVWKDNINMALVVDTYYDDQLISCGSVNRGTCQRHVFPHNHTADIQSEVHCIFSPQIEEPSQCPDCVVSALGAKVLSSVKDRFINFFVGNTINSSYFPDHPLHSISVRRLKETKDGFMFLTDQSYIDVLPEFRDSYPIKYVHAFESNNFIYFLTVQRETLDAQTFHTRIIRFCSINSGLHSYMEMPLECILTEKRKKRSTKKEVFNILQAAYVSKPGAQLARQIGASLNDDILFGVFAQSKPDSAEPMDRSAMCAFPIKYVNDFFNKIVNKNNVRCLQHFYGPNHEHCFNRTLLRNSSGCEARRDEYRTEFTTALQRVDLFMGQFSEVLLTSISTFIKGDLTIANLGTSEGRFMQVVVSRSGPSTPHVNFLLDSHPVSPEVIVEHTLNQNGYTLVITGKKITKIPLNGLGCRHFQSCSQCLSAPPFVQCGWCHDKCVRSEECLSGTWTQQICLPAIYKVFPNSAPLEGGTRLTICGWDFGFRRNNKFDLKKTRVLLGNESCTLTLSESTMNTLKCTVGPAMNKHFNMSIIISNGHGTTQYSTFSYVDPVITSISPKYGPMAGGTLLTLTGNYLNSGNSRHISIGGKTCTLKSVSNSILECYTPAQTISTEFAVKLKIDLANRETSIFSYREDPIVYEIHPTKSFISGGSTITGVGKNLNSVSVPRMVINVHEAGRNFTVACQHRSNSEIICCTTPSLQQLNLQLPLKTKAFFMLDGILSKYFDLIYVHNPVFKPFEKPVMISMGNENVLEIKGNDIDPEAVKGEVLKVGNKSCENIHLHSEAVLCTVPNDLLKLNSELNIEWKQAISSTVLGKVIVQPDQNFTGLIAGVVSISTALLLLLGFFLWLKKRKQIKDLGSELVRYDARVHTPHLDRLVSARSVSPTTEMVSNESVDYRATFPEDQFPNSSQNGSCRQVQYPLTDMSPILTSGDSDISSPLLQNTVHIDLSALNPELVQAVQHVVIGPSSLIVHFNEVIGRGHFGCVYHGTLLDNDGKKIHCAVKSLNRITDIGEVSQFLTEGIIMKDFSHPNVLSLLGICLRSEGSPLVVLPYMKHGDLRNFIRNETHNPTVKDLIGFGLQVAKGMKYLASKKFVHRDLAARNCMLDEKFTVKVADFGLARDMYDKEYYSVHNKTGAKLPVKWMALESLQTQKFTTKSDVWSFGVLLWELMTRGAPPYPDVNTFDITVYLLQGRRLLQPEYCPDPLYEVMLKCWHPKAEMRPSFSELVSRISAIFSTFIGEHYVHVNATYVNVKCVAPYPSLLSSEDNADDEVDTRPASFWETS

[9] = target: Hepatocyte growth factor receptor (Homo sapiens) (UniProt P08581); details: at 1 µM
[10] = target: T2, Muscle, skeletal receptor tyrosine-protein kinase (Homo sapiens) (UniProt O15146); details: at 0.1 µM;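 further: values are mean inhibition of MuSK from the GSK PKIS kinase screening panel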
T2 sequence (whole entry): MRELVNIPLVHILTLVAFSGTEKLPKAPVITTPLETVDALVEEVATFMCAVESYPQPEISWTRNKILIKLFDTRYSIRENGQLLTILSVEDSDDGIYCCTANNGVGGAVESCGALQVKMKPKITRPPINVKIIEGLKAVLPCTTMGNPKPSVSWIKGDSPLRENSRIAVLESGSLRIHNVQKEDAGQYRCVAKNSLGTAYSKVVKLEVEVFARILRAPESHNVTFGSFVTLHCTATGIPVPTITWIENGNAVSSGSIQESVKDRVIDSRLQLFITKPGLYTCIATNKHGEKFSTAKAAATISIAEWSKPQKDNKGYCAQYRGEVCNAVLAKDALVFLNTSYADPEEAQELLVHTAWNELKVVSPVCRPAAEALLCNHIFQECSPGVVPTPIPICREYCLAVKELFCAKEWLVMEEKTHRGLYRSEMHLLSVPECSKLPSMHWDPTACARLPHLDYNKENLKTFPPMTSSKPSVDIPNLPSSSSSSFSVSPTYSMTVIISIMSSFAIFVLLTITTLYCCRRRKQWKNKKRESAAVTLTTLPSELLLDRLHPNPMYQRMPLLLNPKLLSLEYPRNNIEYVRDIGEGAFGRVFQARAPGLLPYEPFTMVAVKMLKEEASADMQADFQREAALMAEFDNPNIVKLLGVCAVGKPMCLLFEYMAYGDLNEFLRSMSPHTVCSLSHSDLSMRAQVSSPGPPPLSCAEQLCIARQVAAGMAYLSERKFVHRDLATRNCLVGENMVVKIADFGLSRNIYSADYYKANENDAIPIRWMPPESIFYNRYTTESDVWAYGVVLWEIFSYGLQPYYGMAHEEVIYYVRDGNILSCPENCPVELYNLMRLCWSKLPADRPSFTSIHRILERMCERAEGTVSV

Sequence of Tyrosine-protein kinase Lyn (Homo sapiens) (P07948 2-512 limits assumed): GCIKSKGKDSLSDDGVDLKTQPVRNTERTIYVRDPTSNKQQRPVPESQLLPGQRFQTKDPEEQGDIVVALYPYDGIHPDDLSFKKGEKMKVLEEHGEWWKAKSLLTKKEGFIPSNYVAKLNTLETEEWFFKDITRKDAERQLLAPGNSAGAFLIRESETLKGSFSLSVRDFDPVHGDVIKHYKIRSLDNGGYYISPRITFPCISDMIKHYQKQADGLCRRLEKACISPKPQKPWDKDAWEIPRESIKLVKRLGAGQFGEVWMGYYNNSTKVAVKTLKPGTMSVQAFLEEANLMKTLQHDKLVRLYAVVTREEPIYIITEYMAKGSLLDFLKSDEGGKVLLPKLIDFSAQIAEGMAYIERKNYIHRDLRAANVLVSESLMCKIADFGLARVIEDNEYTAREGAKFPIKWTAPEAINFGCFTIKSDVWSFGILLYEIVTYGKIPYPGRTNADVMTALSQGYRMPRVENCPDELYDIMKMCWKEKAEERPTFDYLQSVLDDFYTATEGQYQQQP
Sequence of Leukocyte tyrosine kinase receptor (Homo sapiens) (P29376 whole entry): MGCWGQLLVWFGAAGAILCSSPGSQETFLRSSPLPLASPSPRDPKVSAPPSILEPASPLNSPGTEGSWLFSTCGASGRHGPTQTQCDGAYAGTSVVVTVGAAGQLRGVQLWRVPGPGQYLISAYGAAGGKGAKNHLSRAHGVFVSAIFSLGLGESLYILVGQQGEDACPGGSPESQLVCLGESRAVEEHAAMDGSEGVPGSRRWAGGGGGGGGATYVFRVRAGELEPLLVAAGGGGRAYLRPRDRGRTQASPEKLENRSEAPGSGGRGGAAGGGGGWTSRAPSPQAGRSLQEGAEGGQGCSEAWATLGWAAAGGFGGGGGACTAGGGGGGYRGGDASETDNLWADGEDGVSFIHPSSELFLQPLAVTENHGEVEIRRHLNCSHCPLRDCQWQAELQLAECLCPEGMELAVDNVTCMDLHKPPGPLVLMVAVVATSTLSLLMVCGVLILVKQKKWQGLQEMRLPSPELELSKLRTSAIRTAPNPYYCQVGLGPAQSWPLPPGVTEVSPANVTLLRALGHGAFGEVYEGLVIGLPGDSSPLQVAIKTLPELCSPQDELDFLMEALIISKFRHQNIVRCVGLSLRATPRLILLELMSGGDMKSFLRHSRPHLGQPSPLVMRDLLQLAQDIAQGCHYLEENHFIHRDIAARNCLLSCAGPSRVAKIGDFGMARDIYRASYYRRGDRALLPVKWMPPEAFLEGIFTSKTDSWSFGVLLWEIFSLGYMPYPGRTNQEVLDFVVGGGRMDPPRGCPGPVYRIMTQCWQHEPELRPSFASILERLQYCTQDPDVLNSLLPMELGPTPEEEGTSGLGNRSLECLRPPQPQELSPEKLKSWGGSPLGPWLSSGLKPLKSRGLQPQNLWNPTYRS

SMILES	inhibition [1] [%]	inhibition [2] [%]	inhibition [3] [%]	inhibition [4] [%]	inhibition [5] [%]	inhibition [6] [%]	inhibition [7] [%]	inhibition [8] [%]	inhibition [9] [%]	inhibition [10] [%]
CCn1c(-c2nonc2N)nc2ccncc21	0.42	2.64	-1.88	1.5	-0.9	0.16	-0.52	8.81	2.41	-0.65
CN1CCC(C(=O)Nc2n[nH]c3nnc(-c4ccccc4)cc23)CC1	4.51	5.18	4.72	2.24	3.51	1.95	7.11	1.78	3.43	3.93
COc1cc2ncn(-c3cc(O[C@@H](C)c4ccccc4Cl)c(C(N)=O)s3)c2cc1OC	4.56	6.39	28.6	4.74	22	4.25	10.3	4.76	3.23	2.77
CCn1c(-c2nonc2N)nc2cncc(C(=O)N3CC[C@H](N)C3)c21	4.61	8.57	7.74	6.42	5.67	0.47	3.48	5.74	5.85	4.23
Fc1cccc(COc2ccc(Nc3ncnc4sc(-c5cccs5)cc34)cc2Cl)c1	1.68	0.57	1.59	0.13	2.6	1.5	0.96	-1.35	-0.09	-0.17
Nc1ncnc2occ(-c3ccc(NC(=O)Nc4cccc(C(F)(F)F)c4)cc3)c12	47.1	19.4	72.2	13.3	67.8	3.32	31.6	3.03	29	72.9
CCn1c(-c2nonc2N)nc2cncc(C(=O)N3CCNCC3)c21	5.18	5.29	5.94	1.79	4.29	1.99	2.33	2.94	2.13	3.39
O=C1Nc2ccc(C(=O)c3ccco3)cc2C1=Cc1cc(Cl)c(O)c(Cl)c1	44.2	5.67	18.9	2.95	16.2	1.35	4.42	2.06	15.7	4.03
